# Screens (PubChem)
# The list is a sample of the results.
# aSyn 5UTR act: Activators working through SNCA 5'UTR binding (MLPCN); alpha-synuclein 5'UTR reporter, activators screen; activity score, % (tested at 7.5 µM), hits read low; actives 7.1% (n = 300,000); AID 1814; in the data active means activity score below about -60%
# Starred values were filed as active, the others as inactive.
SMILES,aSyn 5UTR act
Cc1cc(C(=O)CSc2nnc(-c3cccnc3)n2-c2ccccc2)c(C)n1CC1CCCO1 (stereo not given),-78*
O=C(NCc1csc(-c2ccccc2)n1)c1ccco1,-85*
COc1ccc(-c2nc(C#N)c(NCCc3ccccc3)o2)cc1,-146*
CCOc1ccc(N/C(C)=C/C(=O)c2ccc3c(c2)OCCO3)cc1,-204*
Cc1c(Cl)cccc1N=c1c([N+](=O)[O-])nn(-c2ccccc2)n1O,-141*
O=C(Nc1ccccn1)c1ccco1,-100*
Fc1ccccc1/C=N/Nc1nc(-c2ccccn2)nc2ccccc12,81
COc1ccc(N2CCN(c3cnc4ccccc4n3)CC2)cc1,-101*
Cc1cc(Cl)ccc1OCC(=O)N1CCCCC1,-108*
Cc1ccccc1Nc1nnc(SCC2CCCCO2)s1 (stereo not given),-85*
Cn1c(O)c(/C=N/NC(=O)c2cc3ccccc3cc2O)c2ccccc21,-84*
CC(=O)Nc1ccc2nc(C3CC3)n(Cc3ccc(Cl)cc3)c(=O)c2c1,-165*
COc1ccc(CSc2nnc(C)s2)cc1F,-127*
Cc1c(NC(=O)c2cc(-n3cnnc3)ccc2Cl)cccc1-c1nc2ccccc2s1,-90*
Cc1ccc(C(=O)Nc2cnc3ccccn3c2=O)cc1,-120*
COCCn1c(/C=C/c2ccccc2)nc2ccccc21,-156*
CC(=O)c1ccc(/C=C/c2nc3ccccc3n2C)o1,-91*
O=c1cc(-c2cccc(Br)c2)oc2cccc(O)c12,-141*
COC(=O)Nc1nc(-c2ccccc2)c(C(=O)c2ccc(Cl)cc2)s1,94
COc1ccccc1C(=O)N/N=C(\C)c1ccc(NC(=O)Cc2ccccc2)cc1,-104*
Cc1cc(=O)oc2cc(NC(=O)c3ccc(OC(F)F)cc3)ccc12,-124*
N#CCc1nc(CSc2nc3ccccc3o2)cs1,-134*
O=C(Nc1cccc(F)c1)Nc1cccc(Cl)c1,-84*
COc1cccc(/C=N/Nc2nn3cnnc3c3ccccc23)c1,-62*
O=C(c1ccccc1)c1ccc2nc(-c3ccc(NC(=O)c4ccccc4F)cc3)[nH]c2c1,-101*
SMILES,aSyn 5UTR act
CCOC(=O)/C=C(\C)N1N=C(c2ccccc2)CC1c1ccccc1 (stereo not given),-187*
CC1CCC(C(C)C)C(=O)/C1=C/c1ccc(N)cc1 (stereo not given),-173*
CCn1cc(SCC(=O)N2CCOCC2)c2ccccc21,-114*
CCOC(=O)c1cc2cc(OC)ccc2[nH]1,-147*
CN(C)C(=O)CCCc1nc(-c2ccc(Cl)cc2)no1,-111*
Cc1ccc(-c2cc3nc(C)cc(C)n3n2)cc1,-109*
CCOC(=O)c1cn[nH]c1NC(=S)Nc1ccc(Cl)cc1,-66*
Fc1ccccc1OCCSc1nnnn1-c1ccccc1,-83*
O=C(Nc1ccc2oc(-c3ccccc3)nc2c1)c1ccccc1F,-257*
CCN(CC)C(=O)Cn1cc(C(=O)C(=O)Nc2ccc3c(c2)OCCO3)c2ccccc21,-91*
CC(C)CCNC(=O)c1ccc(Cl)c(N)c1,-81*
O=C(c1cc2cc(Br)ccc2[nH]1)N1CCc2ccccc21,-76*
Cc1ccc2nc(Cc3ccc(N)cc3)[nH]c2c1,-90*
